# Data: ChEMBL document CHEMBL4513141, “CO-ADD screening of NIH (USA) - Clinical Collection” (2021)
# The campaign covered roughly 23,000 compounds. About 30 (0.1%) showed an effect of 50% or more. The sample holds strong results, similar compounds and a random draw of the others, so the mix is not that of the screen. Results with a measured potency or affinity are listed apart.
# Test system: Pseudomonas aeruginosa
# Conditions: Concentration 20 uM; ASSAY_TEST Inhibition of Bacterial Growth; detection method Absorption (OD600); MEDIA CAMHB; plate type 384well; NBS; CORNING #3640; time 18 hr
row,SMILES,Inhibition
1,CN1C(=O)CN=C(c2ccccc2)c2cc(Cl)ccc21 [DIAZEPAM],6.74%
2,Cc1ncc2n1-c1ccc(Cl)cc1C(c1ccccc1F)=NC2.Cl [MIDAZOLAM HYDROCHLORIDE],11.86%
3,Cc1nnc2n1-c1ccc(Cl)cc1C(c1ccccc1)=NC2 [ALPRAZOLAM],52.22%
4,Cn1c(=O)c2nc[nH]c2n(C)c1=O.O [THEOPHYLLINE],16.98%
